Rows were chosen to be rich in hits. Some 1.6% of all compounds tested hit in one or more screens of this group.
KCNQ2 block = KCNQ2 (rat) channel inhibition; O88943; CHO-K1 KCNQ2, FluxOR thallium flux, 20 min; stronger effect = lower value; B-score at 10 µM; 1.1% of 310,000 active; AID 2156;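 active means fluorescence ratio B-score at most minus 3 library SDs, with starting brightness B-score within 2 library SDs, cut at about -5.5 in these data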
KCNQ2 enhance = potentiators of rat KCNQ2 potassium channel | B-score at 10 µM | 0.54% of 310,000 active | AID 2239 | CHO-K1 KCNQ2, FluxOR thallium flux fluorescence; stronger effect = higher value;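 active means fluorescence ratio B-score at least 3 SD of library B-scores, with initial fluorescence B-score within 3 of them, cut at about 5.3 in these data; same plate scores as AID 2156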;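 further: B-score of peak minus minimum over baseline fluorescence ratio after K+ and Tl+ stimulus; positive B-score means potentiation of KCNQ2 with more thallium influx and brighter signal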
Kir21 confirm = confirmation of mouse Kir2.1 potassium channel inhibitors; Kir2.1-expressing cells, FluxOR thallium flux fluorescence; stronger effect = lower value; shares compounds with KCNQ2 enhance; AID 2032; Tl flux remaining, % of negative control (stronger effect = lower value), % at 10 µM; 41% of 2,300 active;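 active means Primary-screen hit whose thallium flux fell at least 3 control SD below untreated wells in both duplicates, with normal baseline fluorescence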;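 further: 0% = blank wells without stimulus and 100% = stimulated no-compound controls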
HEK293 Tl flux = parental HEK293 activity in Kir2.1 inhibitor counter-screen; shares compounds with KCNQ2 enhance; parental HEK293 cells, FluxOR thallium flux fluorescence; 0% = unstimulated blank wells; FluxOR signal as % of negative control (100 = no effect), % at 10 µM; 19% of 2,300 active; AID 2105;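 active means dye signal at least 3 control SD above or below untreated wells in both duplicates, raw fluorescence within 3, either direction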;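 further: percent is based on the flux ratio of peak minus minimum fluorescence over baseline F0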
CHO-K1 ctr = alters thallium flux in parental CHO-K1 cells, KCNQ2 counter-screen. shares compounds with KCNQ2 enhance. FluxOR thallium flux fluorescence; zero = vehicle mean+3SD, 100% = vehicle-minus-blank window. activity increase over 3SD of controls, % at 10 µM. 43% of 1,200 active. AID 2282;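 active means signal rise of at least 3 SD above the untreated control mean, in both duplicate wells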;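 further: counter screen of KCNQ2 potentiator hits so any rise reflects channel-independent effects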
KCNQ1 pot spec = selectivity of KCNQ2 potentiators: effect on human KCNQ1. shares compounds with KCNQ2 enhance. CHO KCNQ1 stable, FluxOR thallium flux fluorescence; beyond 3SD, as % of vehicle-control signal. AID 2283. activation over 3SD threshold, % at 10 µM. 28% of 1,200 active;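 active means fluorescence ratio rise of at least 3 SD of vehicle wells above their mean, in both replicate wells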;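 further: 0% = vehicle mean plus 3 SD and 100% = vehicle minus unstimulated blank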
KCNQ2 pot confirm = confirmation of rat KCNQ2 potassium channel potentiators | shares compounds with KCNQ2 enhance | CHO-KCNQ2 cells, FluxOR thallium flux fluorescence | potentiation, less the hit threshold, % at 10 µM | 68% of 1,200 active | AID 2287;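 active means fluorescence ratio rising 3 SD or more over the vehicle control mean in both replicates, plus primary screen hit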;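 further: peak minus minimum thallium fluorescence divided by baseline after K/Tl stimulus; 0% = vehicle mean plus 3 SD and 100% = vehicle minus unstimulated blank difference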
Kir2-1 sel = tests whether KCNQ2 potentiators also affect mouse Kir2.1; shares compounds with KCNQ2 enhance; AID 2345; HEK293 Kir2.1, FluxOR thallium flux fluorescence; 2% of 1,200 active; activity over 3SD threshold, % at 10 µM;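 active means fluorescence ratio rise of at least 3 SD above the vehicle-control mean, seen in both replicates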;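 further: 0% = vehicle mean plus 3 SD and 100% = vehicle minus no-stimulus blank window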
KCNQ2 W236L MoA = potentiates the retigabine-insensitive rat KCNQ2 W236L mutant channel | current increase over 3SD of negative controls (%), stronger effect = higher value, % at 25 µM | CHO KCNQ2-W236L, automated patch clamp current | shares compounds with KCNQ2 enhance | 10% of 940 active;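 active means current increase at least 3 SD of the untreated controls above them in both duplicate recordings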
Target sequence (O88943 whole entry W236L, looked up): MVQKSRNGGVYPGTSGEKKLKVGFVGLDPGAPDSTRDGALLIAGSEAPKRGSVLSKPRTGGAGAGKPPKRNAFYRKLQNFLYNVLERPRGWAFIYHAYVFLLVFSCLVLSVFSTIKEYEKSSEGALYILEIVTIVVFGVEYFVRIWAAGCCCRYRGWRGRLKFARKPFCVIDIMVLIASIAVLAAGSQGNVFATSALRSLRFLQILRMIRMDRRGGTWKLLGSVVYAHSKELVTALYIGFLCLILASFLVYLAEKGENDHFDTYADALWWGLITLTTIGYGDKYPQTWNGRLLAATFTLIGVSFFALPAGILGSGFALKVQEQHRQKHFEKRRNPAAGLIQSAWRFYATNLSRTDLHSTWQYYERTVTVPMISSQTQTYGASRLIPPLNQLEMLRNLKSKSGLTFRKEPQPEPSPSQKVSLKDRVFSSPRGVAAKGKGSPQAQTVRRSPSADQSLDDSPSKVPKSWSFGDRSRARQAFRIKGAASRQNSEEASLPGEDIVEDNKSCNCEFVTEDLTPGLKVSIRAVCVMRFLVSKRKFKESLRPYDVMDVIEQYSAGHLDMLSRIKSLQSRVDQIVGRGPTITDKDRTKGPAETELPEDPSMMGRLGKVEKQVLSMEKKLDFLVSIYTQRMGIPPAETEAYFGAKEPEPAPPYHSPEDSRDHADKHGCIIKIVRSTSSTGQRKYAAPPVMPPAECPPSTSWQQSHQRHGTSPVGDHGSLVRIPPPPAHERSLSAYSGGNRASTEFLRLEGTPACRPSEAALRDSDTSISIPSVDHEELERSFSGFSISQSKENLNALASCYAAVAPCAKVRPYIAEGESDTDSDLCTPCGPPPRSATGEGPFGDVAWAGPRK
An asterisk follows results filed as active.

Results for CCCc1cc(=O)oc2cc(C)cc(OC(C)C(=O)N[C@@H](Cc3c[nH]c4ccccc34)C(=O)O)c12 (some centres not stated) ?
KCNQ2 block: inactive; KCNQ2 enhance: 9.7*; Kir21 confirm: inactive; HEK293 Tl flux: inactive; CHO-K1 ctr: 2.7*; KCNQ1 pot spec: -21; KCNQ2 pot confirm: -25; Kir2-1 sel: -32

What do the screens show for `OCCN1CCN(CCCN2c3ccccc3Sc3ccc(C(F)(F)F)cc32)CC1`?
KCNQ2 block: inactive; Kir21 confirm: 30%*; HEK293 Tl flux: inactive

How did O=C(N/N=C/c1ccc([N+](=O)[O-])cc1)c1cccs1 do in these assays?
KCNQ2 block: inactive

What do the screens show for `Cc1cc(/C=N/n2cnnc2)c(C)n1-c1ccc(OCc2ccc(Cl)cc2Cl)cc1`?
KCNQ2 block: inactive

What do the screens show for `Cc1cccc(NC(=O)CCNC(=O)c2ccco2)c1C`?
KCNQ2 block: inactive

What do the screens show for `CCCCn1c(N)c(N(CCC(C)C)C(=O)c2[nH]c(C)c(C(=O)OCC)c2C)c(=O)[nH]c1=O`?
KCNQ2 block: inactive

Results for CCCc1nnc(NC(=O)c2nc(S(=O)(=O)Cc3ccc(C)cc3)ncc2Cl)s1 ?
KCNQ2 block: inactive; KCNQ2 enhance: 10*; CHO-K1 ctr: -11; KCNQ1 pot spec: -13; KCNQ2 pot confirm: 55*; Kir2-1 sel: -68; KCNQ2 W236L MoA: 25%*

How did CN(C(=O)CC1C(=O)NCCN1CC(c1ccccc1)c1ccccc1)C(C1CC1)C1CC1 (configuration not stated) do in these assays?
KCNQ2 block: inactive

How did Cc1cc(NC(=O)CSc2nc3c(C)c(C)ccc3cc2C)no1 do in these assays?
KCNQ2 block: inactive; KCNQ2 enhance: 5.9*; Kir21 confirm: inactive; HEK293 Tl flux: inactive; CHO-K1 ctr: -26; KCNQ1 pot spec: -8; KCNQ2 pot confirm: -11; Kir2-1 sel: -35

Results for O=c1nc(SCc2ccccc2Cl)nc(-c2ccc(Cl)cc2)[nH]1 ?
KCNQ2 block: inactive; KCNQ2 enhance: 11*; Kir21 confirm: inactive; HEK293 Tl flux: 148%*; CHO-K1 ctr: 13*; KCNQ1 pot spec: -9; KCNQ2 pot confirm: 6.1*; Kir2-1 sel: -34; KCNQ2 W236L MoA: inactive

What do the screens show for `CC(C)(C)c1nn(-c2ccccc2)c2nc(Cl)c(C=O)cc12`?
KCNQ2 block: inactive

How did O=C(NC(=S)Nc1nc2ccc(F)cc2s1)c1ccco1 do in these assays?
KCNQ2 block: inactive; KCNQ2 enhance: 13*; Kir21 confirm: inactive; HEK293 Tl flux: inactive; CHO-K1 ctr: -16; KCNQ1 pot spec: -33; KCNQ2 pot confirm: 26*; Kir2-1 sel: -33; KCNQ2 W236L MoA: inactive

How did O=C(CN1CCCCC1)NNc1nc(-c2ccccc2)c2cc(Br)ccc2n1 do in these assays?
KCNQ2 block: inactive; KCNQ2 enhance: 11*; Kir21 confirm: inactive; HEK293 Tl flux: inactive; CHO-K1 ctr: 75*; KCNQ1 pot spec: -11; KCNQ2 pot confirm: 71*; Kir2-1 sel: -39; KCNQ2 W236L MoA: inactive

What do the screens show for `N#Cc1ccc(CSc2nnc(-c3ccncc3)n2CCc2ccccc2)cc1`?
KCNQ2 block: inactive

How did Cc1cccc(-c2cc(C(=O)Nc3ccncc3)c3ccccc3n2)c1 do in these assays?
KCNQ2 block: inactive

Results for CCOC(=O)C1=C(C)N(CCCC(=O)O)C(=O)NC1c1ccc2ccccc2c1 (configuration not stated) ?
KCNQ2 block: inactive; KCNQ2 enhance: 0.26

What do the screens show for `CN(C)c1ccc(/C=C/c2ccc3ccccc3[n+]2C)cc1`?
KCNQ2 block: inactive; Kir21 confirm: inactive; HEK293 Tl flux: inactive

How did CCOC(=O)c1cc(NC(=O)Nc2ccc(Br)cc2)c(C)nc1C do in these assays?
KCNQ2 block: inactive; KCNQ2 enhance: 0.41

How did COc1ccnc(-n2cccc2C#N)c1C#N do in these assays?
KCNQ2 block: inactive; KCNQ2 enhance: 0.11

Results for CCc1ccc(-c2cc(C)no2)cc1S(=O)(=O)NCCc1ccc(OC)c(OC)c1 ?
KCNQ2 block: inactive; KCNQ2 enhance: 0.68

Results for CC1Cc2ccccc2N1C(=O)CCS(=O)(=O)c1ccc2c(c1)NC(=O)CS2 (configuration not stated) ?
KCNQ2 block: inactive; KCNQ2 enhance: 1.5

Results for COC(=O)C(Cc1ccc(OC(=O)c2ccccc2Cl)cc1)N1Cc2ccccc2C1=O (configuration not stated) ?
KCNQ2 block: inactive

What do the screens show for `Cc1[nH]n2c(=O)cc(-c3ccc([N+](=O)[O-])cc3)nc2c1-c1ccccc1`?
KCNQ2 block: inactive

What do the screens show for `C(=N\Nc1nc2ccccc2s1)/c1ccccn1`?
KCNQ2 block: inactive; KCNQ2 enhance: 11*; Kir21 confirm: inactive; HEK293 Tl flux: inactive; CHO-K1 ctr: -8; KCNQ1 pot spec: -15; KCNQ2 pot confirm: 44*; Kir2-1 sel: -34; KCNQ2 W236L MoA: inactive

Results for c1ccc(CN2CCC(=NNc3nc4ccccc4[nH]3)CC2)cc1 ?
KCNQ2 block: inactive; KCNQ2 enhance: 0.87

How did CC(C)CC(NC(=O)C1CCC(=O)N1C(=O)OCc1ccccc1)C(=O)NC(Cc1ccccc1)C(N)=O (configuration not stated) do in these assays?
KCNQ2 block: inactive

What do the screens show for `O=C(NC1CCCN(Cc2ccc(Cl)cc2)C1)c1ccoc1` (configuration not stated)?
KCNQ2 block: inactive

Results for CCc1nc(SCC(=O)c2ccc(Cl)s2)c2oc3ccccc3c2n1 ?
KCNQ2 block: inactive; KCNQ2 enhance: 10*; Kir21 confirm: inactive; HEK293 Tl flux: inactive; CHO-K1 ctr: -11; KCNQ1 pot spec: 54*; KCNQ2 pot confirm: -17; Kir2-1 sel: -37

How did Cc1ccc2oc(C(=O)NCc3ncc(C)[nH]3)c(C)c2c1 do in these assays?
KCNQ2 block: inactive; KCNQ2 enhance: 0.23

How did COc1ccc(CCN2C(=O)N[C@@H](CCC(=O)O)C2=O)cc1 do in these assays?
KCNQ2 block: inactive; KCNQ2 enhance: 0.87

Results for COc1cccc(NC(=O)N(Cc2ccco2)C(C)c2cccs2)c1 (configuration not stated) ?
KCNQ2 block: inactive; KCNQ2 enhance: 0.15

What do the screens show for `O=C(NCc1nc2ccccc2[nH]1)c1ccccc1F`?
KCNQ2 block: inactive; KCNQ2 enhance: 1.1

Results for CC1CCc2c(sc3ncnc(SCC(=O)c4ccccc4)c23)C1 (configuration not stated) ?
KCNQ2 block: inactive; KCNQ2 enhance: 1.8

What do the screens show for `COc1ccc(CCN2CCC(Nc3nc4ccccc4n3Cc3ccc(F)cc3)CC2)cc1`?
KCNQ2 block: inactive; Kir21 confirm: inactive; HEK293 Tl flux: inactive
